# Laboratory results as given in PubChem BioAssay AID1611 (NINDS Approved Drug Screening Program, 2009).
# Assay: HSE-luciferase reporter activators – cell-based (AID 1611)
# Details: human cells, HSE-luciferase heat shock reporter; stronger effect = higher value
row,SMILES,fold change
1,COc1ccc(C(=O)c2ccccc2)c(O)c1,0.92
2,O=C(C1CCCCC1)N1CC(=O)N2CCc3ccccc3C2C1 (stereo not given),1.17
3,Oc1ccc(Cl)c2cccnc12,1.15
4,CC[C@H]1CN2CCc3cc(OC)c(OC)cc3C2C[C@@H]1CC1NCCc2cc(OC)c(OC)cc21 (stereo not given in full),0.89
5,Cc1cc(-c2ccccc2)nnc1NCCN1CCOCC1,0.98
6,CCCCCC(C)N (stereo not given),1.8
7,CCN(CC)CCCC(C)Nc1c2ccc(Cl)cc2nc2ccc(OC)cc12 (stereo not given),0.97
8,CN(Cc1cnc2nc(N)nc(N)c2n1)c1ccc(C(=O)N[C@@H](CCC(=O)O)C(=O)O)cc1,0.91
9,NC(=O)c1cnccn1,1.78
10,CCC1(C)CC(=O)NC1=O (stereo not given),1.19
11,c1coc(CNc2ncnc3nc[nH]c23)c1,1.22
12,O=C(O)CCC(=O)c1ccc(-c2ccccc2)cc1,1.02
13,OCC(O)CN1CCN(c2ccccc2)CC1 (stereo not given),0.82
14,CC(=O)OCC(=O)[C@H]1CCC2C3CCC4=CC(=O)CC[C@]4(C)C3CC[C@@]21C (stereo not given in full),1.05
15,CC(Cc1cccc(C(F)(F)F)c1)NCCOC(=O)c1ccccc1 (stereo not given),1.03
16,CC(C[N+](C)(C)C)OC(N)=O (stereo not given),0.9
17,CC(C)=CCC/C(C)=C/CO,3.1
18,CN(C)CCOC(c1ccccc1)c1ccccc1 (tested in a mixture with another compound),0.8
19,CCn1cc(C(=O)O)c(=O)c2cc(F)c(N3CCNCC3)cc21,1.06
20,O=C(O)c1cc(=O)c2ccccc2[nH]1,1.38

row,SMILES,fold change
1,NC(N)=O,1.06
2,Nc1nccs1,1.19
3,Fc1ccc(C(c2ccc(F)cc2)N2CCN(C/C=C/c3ccccc3)CC2)cc1,1.3
4,CC(C)(C)NC[C@@H](O)COc1nsnc1N1CCOCC1,0.87
5,COc1ccc(NS(=O)(=O)c2ccc(N)cc2)nn1,1.39
6,O=C(O)C1CCCNC1 (stereo not given),0.81
7,NNCCc1ccccc1,0.93
8,NC(N)=NC(N)=Nc1ccccc1,0.95
9,Nc1cc(-c2ccncc2)c[nH]c1=O,1.16
10,COC1=C2C[C@@H](C)C[C@H](OC)[C@H](O)[C@@H](C)/C=C(\C)[C@@H](OC(N)=O)[C@H](OC)/C=C\C=C(/C)C(=O)NC(=CC1=O)C2=O,1.05
11,COc1ccc(CN(CCN(C)C)c2ccccn2)cc1,1.01
12,CCN(CC)C(=O)c1cccc(C)c1,0.91
13,CN1C2CC[C@H]1CC(OC(=O)C(O)c1ccccc1)C2 (stereo not given in full),1.12
14,CN1C2CC(OC(=O)[C@H](CO)c3ccccc3)C[C@H]1[C@H]1OC21 (stereo not given in full),1.34
15,N[C@@H](CCC(=O)N[C@@H](CS)C(=O)NCC(=O)O)C(=O)O,1.11
16,Nc1ccc(S(=O)(=O)Nc2ccnn2-c2ccccc2)cc1,0.94
17,COC(=O)[C@H]1[C@H]2C[C@@H]3c4[nH]c5cc(OC)ccc5c4CCN3C[C@H]2C[C@@H](OC(=O)c2cc(OC)c(OC)c(OC)c2)[C@@H]1OC,0.6
18,COc1ccc(C[C@H](N)C(=O)N[C@@H]2[C@@H](CO)OC(n3cnc4c(N(C)C)ncnc43)[C@@H]2O)cc1 (stereo not given in full),1.26
19,C[C@H](CS)C(=O)N1CCC[C@H]1C(=O)O,0.72
20,CN=C(NC#N)NCCSCc1nc[nH]c1C,0.5
